From paper PMC5540273 (PLoS ONE, 2017)

Assays:
Details in all cases: concentration: 1 μM,replicates: in singlicate; n = 1
[1] = system: RPS6KA4(Kin.Dom.1-N-terminal)
[2] = system: RPS6KA4(Kin.Dom.2-C-terminal)
[3] = system: RPS6KA5(Kin.Dom.1-N-terminal)
[4] = system: RPS6KA5(Kin.Dom.2-C-terminal)
[5] = system: T1, RSK1(Kin.Dom.1-N-terminal)
T1 construct: gene RPS6KA1

[6] = system: T2, RSK1(Kin.Dom.2-C-terminal)
T2 construct: gene RPS6KA1

[7] = system: T3, RSK2(Kin.Dom.1-N-terminal)
T3 construct: gene RPS6KA3

[8] = system: T4, RSK2(Kin.Dom.2-C-terminal)
T4 construct: gene RPS6KA3

[9] = system: T5, RSK3(Kin.Dom.1-N-terminal)
T5 construct: gene RPS6KA2

[10] = system: T6, RSK3(Kin.Dom.2-C-terminal)
T6 construct: gene RPS6KA2
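Also: KINOMEscan kinase panel screen.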

| SMILES | %Inh [1] | %Inh [2] | %Inh [3] | %Inh [4] | %Inh [5] | %Inh [6] | %Inh [7] | %Inh [8] | %Inh [9] | %Inh [10] |
| --- | --- | --- | --- | --- | --- | --- | --- | --- | --- | --- |
| COc1ccc(C[C@@H](CN)NC(=O)c2cc(Br)c(-c3ccnc4[nH]ccc34)s2)cc1.Cl.Cl [GSK1389063] | 68% | 59% | 87% | 21% | 42% | 0% | 90.8% | 0% | 63% | 15% |
| CCN(CC)CCOc1ccc(Nc2ncc3cc(-c4c(Cl)cccc4Cl)c(=O)n(C)c3n2)cc1 [SB-601273] | 0% | 0% | 0% | 36% | 19% | 51% | 45% | 47% | 29% | 0% |
| Cc1ccc(-n2nc(C(C)(C)C)cc2NC(=O)Nc2ccc(OCCN3CCOCC3)c3ccccc23)cc1 [GW839464] | 23% | 0% | 2% | 18% | 100% | 0% | 0% | 0% | 54% | 4% |
| Cl.Oc1cc(-c2nc(-c3ccccc3)[nH]c2-c2ccncc2)ccc1Cl [SB-386023] | 0% | 13% | 1% | 0% | 4% | 23% | 0% | 0% | 0% | 0% |
| Cc1cc2cn[nH]c2cc1-c1cccc2c(N)c(C(N)=O)nnc12 | 92.6% | 12% | 51% | 2% | 48% | 15% | 58% | 0% | 26% | 2% |
| Cl.Cl.NC[C@H](CC1CCCCC1)NC(=O)c1cc(Br)c(-c2ccnc3[nH]ccc23)s1 [GSK1581427] | 56% | 5% | 50% | 13% | 26% | 64% | 49% | 5% | 38% | 0% |
| CNC(=O)c1ccccc1Sc1ccc2c(/C=C/c3ccccn3)n[nH]c2c1 | 0% | 0% | 0% | 0% | 0% | 0% | 0% | 0% | 11% | 6% |
| Cc1ccc2c(-c3ccncc3)c(-c3ccc(F)cc3)nn2c1.Cl [GW461484] | 18% | 0% | 0% | 15% | 0% | 52% | 0% | 1% | 1% | 0% |
| Nc1nc(Nc2ccccc2)cc(-c2ccc3c(N)n[nH]c3c2)n1 [GSK2225749] | 0% | 51% | 15% | 17% | 0% | 0% | 20% | 22% | 7% | 4% |
| NC(=O)c1cc(-c2ccccc2)cc2c(C3CCNCC3)c[nH]c12 [GSK301362] | 16% | 0% | 12% | 4% | 8% | 0% | 0% | 54% | 27% | 0% |
| C[C@H]1Oc2cc(cnc2N)-c2c(nn(C)c2C#N)CN(C)C(=O)c2ccc(F)cc21 | 3% | 0% | 16% | 1% | 0% | 0% | 0% | 0% | 5% | 14% |
| C[C@@H]1CCN(C(=O)CC#N)C[C@@H]1N(C)c1ncnc2[nH]ccc12 |  | 0% | 0% | 0% | 20% | 0% | 0% | 0% | 0% | 100% |
| C=CC(=O)Nc1cc2c(Nc3ccc(F)c(Cl)c3)ncnc2cc1OCCCN1CCOCC1 [GW781483] | 7% | 3% | 0% | 0% | 0% | 0% | 33% | 24% | 17% | 11% |
| O=C(NCCNc1ccnc(NCc2ccc(F)cc2)n1)c1cc2ccccc2s1 [GSK1379944] | 28% | 0% | 24% | 0% | 11% | 0% | 0% | 18% | 20% | 0% |
| Cc1cc(C(=O)Nc2ccc(Oc3ccc4nc(NC(=O)C5CC5)cn4n3)cc2)nn1-c1ccccc1 | 20% | 0% | 0% | 6% | 0% | 0% | 0% | 49% | 0% | 6% |
| CN(C)CCOc1ccc(-c2cc(-c3c[nH]nc3-c3ccccn3)ccn2)cc1 [GW835314] | 0% | 17% | 8% | 1% | 0% | 40% | 21% | 16% | 84% | 10% |
| O=C(NCCCN1CCOC1=O)c1cnc(NCc2cc(Cl)ccc2Cl)nc1NC1CCCC1 | 10% | 0% | 15% | 8% | 8% | 6% | 2% | 16% | 67% | 13% |
| CCN(CC)CCCCNc1ncc2cc(-c3c(Cl)cccc3Cl)c(NC(=O)NC(C)(C)C)nc2n1 | 0% | 16% | 8% | 0% | 0% | 13% | 0% | 0% | 0% | 14% |
| CC(C)Nc1cc(-c2ccc3c(N)n[nH]c3c2)nc(N)n1 [GSK2221681] | 0% | 88% | 0% | 68% | 28% | 0% | 8% | 19% | 18% | 12% |
| Cc1n[nH]c2ccc(-c3cc(OC[C@@H](N)Cc4ccccc4)cnc3-c3ccoc3)cc12.O=C(O)C(F)(F)F.O=C(O)C(F)(F)F [GSK507358] | 0% | 0% | 42% | 1% | 4% | 0% | 17% | 0% | 12% | 16% |
| Cl.Cl.NC[C@H](Cc1ccc(C(F)(F)F)cc1)NC(=O)c1cc(Br)c(-c2ccnc3[nH]ccc23)s1 [GSK1487252] | 41% | 0% | 72% | 21% | 20% | 7% | 56% | 1% | 37% | 0% |
| CN(C)CC(O)COc1ccc(Nc2nccc(-c3cnn4nc(N5CCOCC5)ccc34)n2)cc1 (centres unmarked) [GW767488] | 0% | 53% | 0% | 0% | 23% | 49% | 62% | 1% | 20% | 37% |
| Cl.Cl.Nc1nc(-c2ccc3c(N)n[nH]c3c2)cc(N2CCCC(NC(=O)c3ccccc3)C2)n1 (centres unmarked) [GSK2286775] | 0% | 0% | 0% | 4% | 20% | 10% | 6% | 0% | 32% | 16% |
| C[C@@H](Oc1cc(-c2cnn(C3CCNCC3)c2)cnc1N)c1c(Cl)ccc(F)c1Cl | 0% | 3% | 0% | 0% | 14% | 17% | 13% | 0% | 14% | 20% |
| CCn1c(-c2nonc2N)nc2c(C#CC(C)(C)O)nc(OCCN)cc21.Cl.Cl [GSK902056] | 0% | 79% | 23% | 38% | 0% | 0% | 10% | 22% | 19% | 0% |
| Cc1occc1-c1nc(N)c(OC[C@@H](N)Cc2c[nH]c3ccccc23)cc1-c1cc2c(C)n[nH]c2cn1 [GSK1660450] | 7% | 0% | 72% | 0% | 26% | 18% | 98.1% | 24% | 87% | 0% |
| CC(C)N1C(=O)Cc2cc(Nc3ncc(C(F)(F)F)c(NCc4cccc(S(C)(=O)=O)c4)n3)ccc21 | 0% | 24% | 0% | 22% | 21% | 19% | 56% | 2% | 39% | 26% |
